According to PubChem BioAssay AID687001 (Broad Institute, 2013):
Entries with a potency or affinity are not part of this list. Activity calls are given as the source filed them.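 The calls were made as follows: active = signal-lowering compounds whose fitted half-maximal concentration is at or below twice the top tested dose in every run; inconclusive = runs disagree, flat 30 to 70% inhibition, or poor curve fit; inactive = the rest.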

Biological target: Protein S100-A4 (Homo sapiens) (UniProt P26447)
Assay: S100A4-myosin IIA binding inhibitor potency, dose response, biochemical, fluorescence polarization, cherry-picked hits (AID 687001)
Details: FP, S100A4/TAMRA-myosin IIA peptide binding; series mostly up to 11 µM

Sequence of Protein S100-A4 (Homo sapiens) (P26447 whole entry, looked up): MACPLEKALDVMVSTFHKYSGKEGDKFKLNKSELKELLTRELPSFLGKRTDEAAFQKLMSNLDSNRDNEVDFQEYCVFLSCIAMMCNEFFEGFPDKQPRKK

outcome, inactive:
O=S(=O)(CCS(=O)(=O)c1ccccc1)c1ccccc1
O=C(CSc1ccc([N+](=O)[O-])cn1)Nc1ccc2c(c1)OCO2
COc1ccc(C(C)(O)c2nc(-c3cccs3)cs2)cc1 (configuration not stated)
C[C@@H]1CN([C@@H](C)CO)C(=O)c2cc(NC(=O)c3ccncc3)ccc2O[C@@H]1CN(C)Cc1ccncc1
COc1cc(S(=O)(=O)NCc2ccccn2)ccc1Cl
O=C(/C=C(\Nc1ccc(Cl)c(C(F)(F)F)c1)c1ccccc1)c1ccccc1
CCN(CC)c1ccc(S(=O)(=O)N2CCOCC2)cc1NC(=O)COC(=O)/C=C/c1ccccc1
CCOc1ccc(N2CC(C(=O)NNC(=O)c3ccc(Br)cc3)CC2=O)cc1 (configuration not stated)
CC(C)NC(=O)c1ccc(COc2cc(Cl)ccc2Cl)o1
O=C1CN(C(=O)COc2c(F)c(F)cc(F)c2F)c2ccccc2N1
Cc1cc(C(=O)NC2CCCN(Cc3ccc(Cl)cc3)C2)n(C)n1 (configuration not stated)
O=C(NCCOc1ccccc1)C1CCC(=O)N(CCCN2CCOCC2)C1 (configuration not stated)
CCC(=O)N1CC(=O)N2[C@H](CO)[C@H](c3ccc(C#CC4CCCC4)cc3)[C@H]2C1
O=C(CN1C(=O)CCS(=O)(=O)c2ccccc21)Nc1ccc(F)cc1
Cc1noc(C)c1S(=O)(=O)N(C)C[C@@H]1Oc2ccc(NC(=O)C3CC3)cc2CC(=O)N([C@@H](C)CO)C[C@H]1C
Cc1nc(Nc2cccc(O)c2)c2oc3ccccc3c2n1
O=C(CN1C(=O)NC2(CCCCCCC2)C1=O)Nc1c(Cl)cccc1Cl
